Laboratory results: PubChem BioAssay
Activity calls are given as the source filed them.

What was measured:
[1] = molecular target: Albumin (Bos taurus) (UniProt P02769); assay: bovine serum albumin binders on microarray, profiling panel, artefact control for SMM control protein annotation, biochemical, small-molecule microarray, Alexa647 label, 635/667 nm fluorescence (AID 1118); details: BSA-A647 binding, fluorescence 635 nm, higher = more signal;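 note: score merges 667 nm emission intensity and signal-to-noise per printed compound spot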
[2] = small-molecule microarray binders of probe aXIP, primary screen, biochemical, NeuroSMM set, 635/667 nm fluorescence (AID 1119); details: higher = more signal, called active from +8 up or from −8 down;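 note: probe is the protein aXip251-270 applied at 1 µg/mL to compound-printed slides; binding of probe to printed compounds measured as 667 nm fluorescence plus signal to noise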
[3] = small-molecule binders of probe aNOTCH3, primary screen, biochemical, small-molecule microarray, 635/667 nm fluorescence (AID 1120); details: higher = more signal;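 note: probe is a biotin-tagged antibody raised against NOTCH3 rather than NOTCH3 protein; score merges spot fluorescence near 667 nm with spot signal to noise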
[4] = small-molecule binders of probe aNOTCH2, primary screen, biochemical, small-molecule microarray, 635/667 nm fluorescence (AID 1121); details: higher = more signal;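 note: score merges feature fluorescence read at 667 nm with its signal to noise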
[5] = molecular target: Carbonic anhydrase 2 (Homo sapiens) (UniProt P00918); assay: CAII small-molecule binders, profiling panel, biochemical, small-molecule microarray, Alexa647-labelled CAII (AID 1122); details: CAII-A647 binding fluorescence, higher = more signal
[6] = COS7 lysate on small-molecule microarray, probe aHis, 635 nm (AID 1123); details: COS7 cell lysate, fluorescence, higher = more signal;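 note: z-score combines 667nm fluorescence intensity with signal-to-noise per printed compound spot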
[7] = compound binding in COS7 lysate, probe aLAP1, primary screen, cell lysate, small-molecule microarray (AID 1124); details: probe aLAP1, fluorescence, higher = more signal;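 note: lysate comes from COS7 cells expressing LAP1 and is applied at 0.3 µg/mL; score merges spot fluorescence near 667 nm with signal-to-noise over triplicate slides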
[8] = system: Sam68 (KHDRBS1); assay: Sam68 small-molecule binders, primary screen, biochemical, small-molecule microarray, 635 nm fluorescence (AID 1125); details: small-molecule microarray binding, higher = more signal;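 note: score merges 667 nm channel intensity with signal to noise over triplicate slides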
[9] = system: Chordin-like protein 2 (CHRDL2); assay: CHRDL2 small-molecule binders, primary screen, biochemical, small-molecule microarray, 635 nm fluorescence (AID 1126); details: small-molecule microarray binding, fluorescence 635 nm; higher = more signal;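 note: printed compound slides probed with Chrdl2 protein at 4 µg/mL for 1 h at 4 C; score merges 667 nm emission intensity with signal to noise over three replicate slides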
[10] = molecular target: Concanavalin-A (Canavalia ensiformis) (UniProt P02866); assay: ConA small-molecule binders, primary screen, artefact control for SMM control protein annotation, biochemical, small-molecule microarray, Alexa647 label, 635 nm (AID 1127); details: ConA-A647 binding fluorescence, higher = more signal;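 note: z combines 667 nm emission intensity with signal-to-noise across three replicate slides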
[11] = anti-His antibody binders, primary screen, artefact control for SMM control protein annotation, biochemical, small-molecule microarray, 635 nm fluorescence (AID 1128); details: anti-His Alexa647 antibody binding, higher = more signal;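 note: score merges feature fluorescence with signal-to-noise for each printed compound spot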
[12] = system: Human papillomavirus type 1a E7 protein (residues 1-88); assay: HPV1a E7 small-molecule binders, primary screen, biochemical, small-molecule microarray, residues 1-88, 635 nm (AID 1129); details: small-molecule microarray binding, fluorescence 635 nm; higher = more signal
[13] = molecular target: Focal adhesion kinase 1 (Homo sapiens) (UniProt Q05397); assay: small-molecule microarray binders of FAK, primary screen, biochemical, 635/667 nm fluorescence, BSA, DTT (AID 1130); details: PTK2 binding, 635 nm fluorescence, higher = more signal;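 note: composite of spot emission at 667 nm and signal to noise over triplicate slides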
[14] = system: Fibrinogen (Alexa647-labelled); assay: fibrinogen binders on compound microarrays, profiling panel, artefact control for SMM control-protein annotation, biochemical, small-molecule microarray, 635/667 nm fluorescence (AID 1131); details: fibrinogen-A647 binding fluorescence, higher = more signal;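 note: z-score merges 667 nm fluorescence with per-spot signal-to-noise over triplicate slides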
[15] = molecular target: Follistatin (Homo sapiens) (UniProt P19883); assay: follistatin binders on small-molecule microarrays, primary screen, biochemical, small-molecule microarray, 635/667 nm fluorescence (AID 1132); details: FST binding, 635 nm fluorescence, higher = more signal
[16] = molecular target: Fibroblast growth factor 2 (Homo sapiens) (UniProt P09038); assay: FGF2 binders on small-molecule microarrays, primary screen, biochemical, small-molecule microarray, 635/667 nm fluorescence (AID 1133); details: small-molecule microarray binding, FGF2, fluorescence 635/667; higher = more signal
[17] = mitochondrial membrane potential change in A549 cells, profiling panel, cell-based, JC-1 fluorescence, basal, 24 h, 100 nL (AID 1138); details: higher = more signal;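 note: A549 lung adenocarcinoma cells under basal conditions with no added stimulus; test concentration not given here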
[18] = system: Lefty1; assay: Lefty1 binders on small-molecule microarrays, primary screen, biochemical, small-molecule microarray, 635/667 nm fluorescence (AID 1139); details: small-molecule microarray binding, fluorescence 635/667; higher = more signal
[19] = system: wheat germ agglutinin (Triticum aestivum), Alexa647-labelled; assay: wheat germ agglutinin binders on compound microarrays, profiling panel, artefact control for SMM control-protein annotation, biochemical, small-molecule microarray, 635/667 nm fluorescence (AID 1140); details: WGA-A647 binding, 635 nm fluorescence, higher = more signal;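 note: score merges 667 nm feature emission with signal to noise over triplicate slides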
[20] = molecular target: Luciferin 4-monooxygenase (Photinus pyralis) (UniProt P08659); assay: firefly luciferase enzyme inhibitors, primary screen, biochemical, luminescence, purified enzyme, 2006 set (AID 1141); details: SteadyGlo luminescence, 30 min, higher = more signal, called active from +8 up or from −8 down;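 note: cell-free assay with purified firefly luciferase at 100 ng per well in PBS; test concentration not given here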
Sequence of Luciferin 4-monooxygenase (Photinus pyralis) (P08659 whole entry, looked up): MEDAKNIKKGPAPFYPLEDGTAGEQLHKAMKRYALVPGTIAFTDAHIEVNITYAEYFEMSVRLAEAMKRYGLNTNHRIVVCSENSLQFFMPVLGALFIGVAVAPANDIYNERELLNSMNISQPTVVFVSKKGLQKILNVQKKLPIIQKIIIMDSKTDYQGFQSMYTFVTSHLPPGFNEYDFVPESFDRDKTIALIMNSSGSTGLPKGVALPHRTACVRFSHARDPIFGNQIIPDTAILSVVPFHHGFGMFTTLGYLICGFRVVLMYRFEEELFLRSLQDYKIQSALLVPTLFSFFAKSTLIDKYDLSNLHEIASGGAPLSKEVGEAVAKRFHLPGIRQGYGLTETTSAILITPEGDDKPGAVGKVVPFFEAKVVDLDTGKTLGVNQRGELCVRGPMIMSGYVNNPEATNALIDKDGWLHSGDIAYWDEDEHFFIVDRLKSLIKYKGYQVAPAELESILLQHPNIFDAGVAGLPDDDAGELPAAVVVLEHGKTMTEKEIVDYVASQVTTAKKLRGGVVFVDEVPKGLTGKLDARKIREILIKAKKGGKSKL

Sequence of Focal adhesion kinase 1 (Homo sapiens) (Q05397 whole entry, looked up): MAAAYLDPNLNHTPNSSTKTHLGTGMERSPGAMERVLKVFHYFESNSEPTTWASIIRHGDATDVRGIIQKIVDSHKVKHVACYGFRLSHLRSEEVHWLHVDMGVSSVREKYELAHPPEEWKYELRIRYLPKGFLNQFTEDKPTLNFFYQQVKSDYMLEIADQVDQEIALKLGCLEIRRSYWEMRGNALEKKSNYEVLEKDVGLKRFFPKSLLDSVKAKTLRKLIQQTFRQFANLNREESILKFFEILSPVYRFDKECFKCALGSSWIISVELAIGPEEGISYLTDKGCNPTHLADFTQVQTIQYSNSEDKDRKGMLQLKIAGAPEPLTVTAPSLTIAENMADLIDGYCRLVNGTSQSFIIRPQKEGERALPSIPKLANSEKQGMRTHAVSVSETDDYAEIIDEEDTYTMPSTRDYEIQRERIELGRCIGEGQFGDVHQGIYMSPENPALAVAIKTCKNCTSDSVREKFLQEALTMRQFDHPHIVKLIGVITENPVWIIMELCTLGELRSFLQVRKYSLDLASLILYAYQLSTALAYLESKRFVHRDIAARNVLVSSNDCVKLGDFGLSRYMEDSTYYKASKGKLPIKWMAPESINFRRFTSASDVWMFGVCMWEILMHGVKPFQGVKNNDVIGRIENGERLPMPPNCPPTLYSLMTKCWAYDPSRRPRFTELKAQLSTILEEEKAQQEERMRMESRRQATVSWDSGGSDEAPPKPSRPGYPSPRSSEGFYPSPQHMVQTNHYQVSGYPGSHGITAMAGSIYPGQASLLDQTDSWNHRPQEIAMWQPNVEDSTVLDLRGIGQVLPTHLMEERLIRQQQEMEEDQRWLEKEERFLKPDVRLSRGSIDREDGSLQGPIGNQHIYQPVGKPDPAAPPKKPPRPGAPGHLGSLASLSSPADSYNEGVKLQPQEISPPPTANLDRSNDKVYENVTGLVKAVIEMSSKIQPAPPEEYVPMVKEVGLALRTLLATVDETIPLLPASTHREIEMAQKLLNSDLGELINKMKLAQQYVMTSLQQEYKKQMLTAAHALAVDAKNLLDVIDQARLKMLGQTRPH
Sequence of Follistatin (Homo sapiens) (P19883 whole entry, looked up): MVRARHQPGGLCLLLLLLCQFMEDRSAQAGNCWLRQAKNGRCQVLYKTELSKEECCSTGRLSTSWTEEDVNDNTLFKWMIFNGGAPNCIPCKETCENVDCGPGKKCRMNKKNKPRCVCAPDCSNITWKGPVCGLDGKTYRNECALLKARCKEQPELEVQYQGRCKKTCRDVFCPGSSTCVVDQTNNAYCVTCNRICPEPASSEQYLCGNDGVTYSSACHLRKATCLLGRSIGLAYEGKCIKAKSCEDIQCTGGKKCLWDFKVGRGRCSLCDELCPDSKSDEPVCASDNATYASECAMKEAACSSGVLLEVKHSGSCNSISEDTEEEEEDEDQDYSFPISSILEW
Sequence of Concanavalin-A (Canavalia ensiformis) (P02866 whole entry, looked up): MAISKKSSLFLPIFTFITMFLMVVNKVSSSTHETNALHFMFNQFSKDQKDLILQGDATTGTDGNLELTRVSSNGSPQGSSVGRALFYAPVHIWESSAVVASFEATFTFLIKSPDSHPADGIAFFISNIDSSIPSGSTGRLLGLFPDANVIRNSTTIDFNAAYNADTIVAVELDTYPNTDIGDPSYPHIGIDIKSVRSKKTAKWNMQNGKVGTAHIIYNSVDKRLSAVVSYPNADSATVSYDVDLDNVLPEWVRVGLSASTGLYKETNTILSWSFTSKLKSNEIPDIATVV
Sequence of Fibroblast growth factor 2 (Homo sapiens) (P09038 whole entry, looked up): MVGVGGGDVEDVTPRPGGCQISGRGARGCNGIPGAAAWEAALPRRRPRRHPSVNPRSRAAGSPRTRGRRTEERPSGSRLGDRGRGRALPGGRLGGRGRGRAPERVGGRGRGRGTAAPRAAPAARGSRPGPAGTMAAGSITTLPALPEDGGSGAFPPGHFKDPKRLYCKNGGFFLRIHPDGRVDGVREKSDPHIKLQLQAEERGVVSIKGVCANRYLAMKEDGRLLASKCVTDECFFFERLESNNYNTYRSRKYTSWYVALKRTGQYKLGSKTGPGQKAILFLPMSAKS
Sequence of Albumin (Bos taurus) (P02769 whole entry, looked up): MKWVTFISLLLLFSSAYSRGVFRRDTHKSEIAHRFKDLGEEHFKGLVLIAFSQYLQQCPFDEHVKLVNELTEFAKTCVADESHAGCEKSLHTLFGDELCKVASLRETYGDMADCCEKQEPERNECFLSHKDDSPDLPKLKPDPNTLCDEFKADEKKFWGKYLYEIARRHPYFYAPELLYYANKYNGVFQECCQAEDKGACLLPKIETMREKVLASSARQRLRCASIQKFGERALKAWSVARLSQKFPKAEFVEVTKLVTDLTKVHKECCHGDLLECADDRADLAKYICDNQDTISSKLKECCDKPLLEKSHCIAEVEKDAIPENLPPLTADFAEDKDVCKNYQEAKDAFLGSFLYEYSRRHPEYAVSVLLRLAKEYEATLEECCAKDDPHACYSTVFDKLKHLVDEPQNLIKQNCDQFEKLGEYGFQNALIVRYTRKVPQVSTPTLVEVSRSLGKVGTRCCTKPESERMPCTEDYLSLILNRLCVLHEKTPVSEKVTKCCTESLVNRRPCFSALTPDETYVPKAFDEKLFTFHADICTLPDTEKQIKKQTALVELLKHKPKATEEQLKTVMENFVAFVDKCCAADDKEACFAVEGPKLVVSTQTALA

Compound | composite z-score [1] | composite Z-score [2] | composite z-score [3] | composite z-score [4] | composite z-score [5] | composite z-score [6] | composite z-score [7] | composite z-score [8] | composite z-score [9] | composite z-score [10] | composite z-score [11] | composite z-score [12] | composite z-score [13] | composite z-score [14] | composite z-score [15] | composite z-score [16] | z-score [17] | composite z-score [18] | composite z-score [19] | z-score [20]
CCCNC(=O)OC[C@H]1O[C@H](CCON=C2c3cc(OC)ccc3O[C@H](c3cccc(OC)c3)[C@H]2O)C=C[C@@H]1Oc1ccc(OC)cc1 | 0.491 | 3.22 (inactive) | 0.219 | 0.0889 | 0.137 | 1.24 | 0.812 | 0.956 | 0.366 | 0.493 | 2.07 | 0.824 | 0.222 | 0.618 | 0.418 | 1.11 | 1.2 | 0.292 | 0.228 | 0.652 (inactive)
CCN(CC)CC(O)CN1CCCCc2nc(C)c(C)cc21 (stereo not given) | 0.401 | -0.336 (inactive) | 0.0026 | -0.195 | 0.367 | 0.243 | -0.072 | 0.334 | 0.468 | 0.363 | 1 | 0.546 | -0.0492 | 0.0982 | 0.355 | 0.639 | 1.09 | 0.516 | 0.944 | -1.12 (inactive)
C[C@H]1C=CCC(=O)OC[C@H](C)C(=O)N2CCC[C@H]2C(=O)OC1 | -0.68 | 0.472 (inactive) | -0.161 | -0.115 | -0.656 | -0.802 | 0.374 | -0.374 | 1.62 | -0.35 | -0.637 | -1.44 | -0.943 | -1.09 | 1.43 | 2.01 | -0.823 | 1.61 | -1.18 | 1.32 (inactive)
COC(=O)[C@H](C)NC(=O)CCC1CC(OC(=O)NCCc2ccc(F)cc2)CC2(CCCC(COC(=O)NCCOc3ccccc3)O2)O1 (stereo not given in full) | 0.752 | 0.59 (inactive) | -0.029 | -0.0921 | 0.282 | 1.21 | -0.0401 | 1.31 | 1.03 | 1.02 | 0.989 | 1.16 | 0.821 | 0.659 | 0.826 | 0.307 | 1.08 | 1.41 | 0.309 | 0.549 (inactive)
CCOC(=O)[C@H](CC(C)C)NC(=O)CCC1CC(OC(=O)NCc2ccc3c(c2)OCO3)CC2(CCCC(COC(=O)NCCc3ccc(Cl)cc3)O2)O1 (stereo not given in full) | 0.619 | -0.232 (inactive) | 0.0116 | -0.159 | 0.232 | 0.817 | 0.127 | 1.11 | 0.359 | -0.0326 | 0.141 | 0.653 | 0.0146 | -0.092 | 0.62 | 0.671 | 0.387 | 1.14 | 0.669 | 0.621 (inactive)
CCOC(=O)[C@H](CC(C)C)NC(=O)CCC1CC(OC(=O)NCc2ccc3c(c2)OCO3)CC2(CCCC(COC(=O)NCCC(C)C)O2)O1 (stereo not given in full) | 0.42 | 0.231 (inactive) | -0.0555 | -0.112 | 0.515 | 0.298 | 0.0199 | -0.557 | -0.085 | -0.746 | 0.348 | -0.438 | 0.0454 | -0.27 | -0.14 | 0.279 | 0.471 | 0.172 | 0.182 | 0.537 (inactive)
COC(=O)CC=C[C@@H](C)[C@@H](C=NOC[C@@H](O)[C@H]1O[C@@H]2OC(C)(C)O[C@@H]2[C@H]1O)OC | -0.0287 | -0.931 (inactive) | -0.0647 | -0.13 | -0.131 | -0.104 | 0.149 | 0.444 | 0.744 | 0.333 | 1.57 | 0.612 | 0.167 | 0.0843 | 0.834 | 0.943 | 0.0187 | 0.59 | 0.006 | -0.512 (inactive)
CON=C(C)CCN1CCc2nc(-c3ccccc3)c(-c3ccccc3)cc2C1 | 0.633 | 0.837 (inactive) | -0.132 | -0.0829 | -0.153 | -0.556 | 0.0881 | -0.303 | 0.258 | 1.13 | -0.634 | -0.545 | -0.414 | 0.838 | 0.944 | 0.344 | 2.9 | 0.686 | 0.801 | 0.326 (inactive)
COCOc1ccc(Br)cc1C(=O)C=Cc1ccc2c(c1)OCO2 | -0.0265 | 1.33 (inactive) | -0.132 | -0.169 | -0.321 | -0.576 | -0.684 | -0.562 | 0.525 | -0.723 | 0.263 | -0.396 | -0.141 | 0.962 | 0.516 | 0.449 | 2.57 | 0.471 | 0.69 | -2.08 (inactive)
O=C1[C@H]2CCn3c(=O)n(Cc4cc5c(cc4Cl)OCO5)c(=O)n3[C@H]2[C@H](O)[C@@H]2O[C@H]12 | 0.662 | -0.0662 (inactive) | -0.15 | -0.14 | 0.29 | 0.242 | -0.14 | -0.435 | 0.716 | -0.0737 | 0.85 | -0.542 | -0.255 | 0.855 | 0.596 | 0.299 | -0.512 | 0.298 | 0.176 | -1.44 (inactive)
O=C1C2=CC[C@H]3C(=O)N(c4ccc(F)cc4F)C(=O)[C@H]3[C@H]2[C@H](O)[C@@H]2O[C@H]12 | 0.0384 | -0.778 (inactive) | -0.165 | -0.118 | -0.0649 | -0.293 | 0.0054 | 0.339 | 0.783 | 0.469 | 0.0402 | 0.679 | -0.059 | 0.0936 | 0.397 | 0.34 | 0.0712 | 0.616 | -0.0273 | -0.51 (inactive)
